Compound activity: PubChem BioAssay, Buhrlage Lab, Dana-Farber Cancer Institute and Novartis Institutes for BioMedical Research (Cambridge, Mass)
USP8 inh = inhibitors of human USP8 deubiquitinase; purified USP8, Ub-rhodamine cleavage fluorescence, 30 min; inhibition, % at 20 µM; Ubiquitin carboxyl-terminal hydrolase 8 (Homo sapiens), P40818; 4.2% of 47,000 active; AID 1645853, 2021
USP28 inh = inhibitors of human USP28 deubiquitinase; Ubiquitin carboxyl-terminal hydrolase 28 (Homo sapiens), Q96RU2; purified USP28, Ub-rhodamine cleavage fluorescence, 30 min; inhibition, % at 25 µM; 3% of 47,000 active; AID 1645857, 2021
USP30 block = inhibitors of human USP30 deubiquitinase; purified USP30, Ub-rhodamine cleavage fluorescence; inhibition, % at 25 µM; 5.3% of 47,000 active; AID 1645860, 2021
USP17 inh = inhibitors of human USP17 deubiquitinase. 6.5% of 47,000 active. purified USP17, Ub-rhodamine cleavage fluorescence, 3 h. Ubiquitin carboxyl-terminal hydrolase 17-like protein 5 (Homo sapiens), A8MUK1. inhibition, % at 50 µM
USP10 block = inhibitors of human USP10 deubiquitinase | inhibition, % at 20 µM | Ubiquitin carboxyl-terminal hydrolase 10 (Homo sapiens), Q14694 | purified USP10, Ub-rhodamine fluorescence, 60 min | 1.1% of 47,000 active | AID 1645856, 2021
Target sequence (Q14694 whole entry, looked up): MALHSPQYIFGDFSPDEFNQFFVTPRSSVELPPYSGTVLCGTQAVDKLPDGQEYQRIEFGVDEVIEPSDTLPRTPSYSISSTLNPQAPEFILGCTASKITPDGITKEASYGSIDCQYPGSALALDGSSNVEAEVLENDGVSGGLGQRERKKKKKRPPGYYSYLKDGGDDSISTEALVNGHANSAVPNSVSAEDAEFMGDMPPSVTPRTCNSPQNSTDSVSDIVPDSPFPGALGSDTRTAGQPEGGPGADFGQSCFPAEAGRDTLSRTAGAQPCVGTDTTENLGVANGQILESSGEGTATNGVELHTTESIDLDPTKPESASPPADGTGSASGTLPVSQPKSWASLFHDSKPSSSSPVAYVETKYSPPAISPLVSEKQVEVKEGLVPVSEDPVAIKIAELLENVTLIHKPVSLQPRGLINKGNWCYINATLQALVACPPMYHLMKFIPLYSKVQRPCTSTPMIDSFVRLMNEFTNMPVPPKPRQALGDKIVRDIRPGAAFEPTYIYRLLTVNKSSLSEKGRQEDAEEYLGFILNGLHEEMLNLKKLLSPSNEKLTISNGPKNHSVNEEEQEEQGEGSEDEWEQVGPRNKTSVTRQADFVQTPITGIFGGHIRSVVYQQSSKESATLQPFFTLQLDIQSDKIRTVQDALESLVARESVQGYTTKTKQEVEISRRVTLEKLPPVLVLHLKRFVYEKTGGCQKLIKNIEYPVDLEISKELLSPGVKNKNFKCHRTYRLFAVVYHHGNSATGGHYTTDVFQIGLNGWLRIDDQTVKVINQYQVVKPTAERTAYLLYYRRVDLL
A number is an active result; – = inactive; · = no result shown. An excerpt weighted towards active compounds, which were near 14% of everything screened. Cut-off read from the data, not from the text of the source: active = inhibition above about 30%; inactive = the rest.

SMILES | USP8 inh | USP28 inh | USP30 block | USP17 inh | USP10 block
Cc1ccc(N2CC(c3nc4ccccc4n3CCOc3cccc(C)c3)CC2=O)cc1 (centres undefined) | 95 | – | 47 | 48 | 69
O=C(Nc1ccc2c(c1)OCO2)c1ccc(N2CCCC2=O)cc1 | – | – | – | 50 | –
COc1ccc(S(=O)(=O)NCC(c2cccnc2)N2CCOCC2)cc1C (centres undefined) | – | – | – | · | –
O=C(Nc1ccccc1N1CCOCC1)C1CCCCN1S(=O)(=O)c1ccccc1 (centres undefined) | – | – | – | – | –
COc1ccccc1C(=O)Nc1ccccc1-c1nc(-c2ccccn2)no1 | – | · | · | 32.5 | –
COc1cc(OC)cc(C(=O)NC(C(=O)OCC(=O)c2c[nH]c3ccccc23)C(C)C)c1 (centres undefined) | – | – | – | – | –
Cc1ccc(CNC(=O)N2CCC(c3nc(C(=O)N(C)C)c(C)o3)CC2)cc1 | – | – | 31 | – | –
CC(=O)N1Cc2ccccc2CC1C(=O)N1CCC(c2c[nH]c3ccccc23)(c2c[nH]c3ccccc23)CC1 (centres undefined) | – | – | – | · | –
O=C(c1cc2occc2c(Nc2ccc(F)cc2)n1)N1CCN(c2ccccc2)CC1 | – | – | – | – | –
COc1ccc(CNC(=O)C2COc3ccc(OC)cc3C2)cc1 (centres undefined) | – | – | – | 34 | –
O=C(CC1C(=O)Nc2nc(-c3ccccc3)nn21)Nc1ccccc1 (centres undefined) | – | – | – | – | –
CCc1c(C)nc(N2CCN(c3cccc(OC)c3)CC2)[nH]c1=O | – | – | – | – | –
CCOc1ccc(-c2cc3nc(C4CCN(C(=O)OC(C)(C)C)CC4)c(C(=O)Nc4cc(F)ccc4F)cn3n2)cc1 | 56 | – | – | 46 | –
CCOC(=O)c1ccccc1NC(=O)C(=O)CC(=O)c1ccc(OC)cc1 | 78 | – | – | 31 | –
O=C1CC(c2ccc(F)cc2)Cc2nc(NC(=O)C3CC3)ncc21 (centres undefined) | – | – | – | – | –
CC1=C(C(=O)Nc2ccccc2)C(c2cccnc2)n2c(nc3ccccc32)N1 (centres undefined) | – | – | – | 45.2 | –
COc1ccc(S(=O)(=O)N2CCCCC2)cc1NC(=O)c1ccc(N2CCCC2=O)cc1 | – | – | – | 50 | –
CC(C)N1CCN(C(=O)CCC2CCCN(c3cc(NC4CC4)ncn3)C2)CC1 (centres undefined) | – | – | – | – | –
Cc1ccc(C(=O)NCCc2nnc3ccc(SCC(=O)N4CCCc5ccccc54)nn23)cc1 | – | – | – | – | –
CN(Cc1ccccc1)S(=O)(=O)c1ccc(C(=O)Nc2ccc3c(c2)OCO3)cc1 | – | – | – | – | –
CCc1ccc(NC(=O)C(C)Nc2ccccc2NCCc2ccccc2)cc1 (centres undefined) | 64 | – | – | – | –
Cc1cnc(CNC(=O)c2cc(-c3cnc(Nc4ccccc4)nc3)cn2C)cn1 | – | – | – | – | –
O=S(=O)(c1ccc2c(c1)OCCO2)N(Cc1ccccc1)Cc1nnc(-c2ccccc2)o1 | – | – | 74 | · | –
CC(C)(C)C(=O)Nc1ccc(C(=O)Nc2cccc(-c3nnc(-c4ccccc4)o3)c2)cc1 | – | – | 54.8 | 44.4 | 37.7
COc1cc(-c2nc(C(N)=O)c3[nH]c(=O)n(-c4ccc(C)cc4)c3n2)cc(OC)c1OC | – | – | 45 | 75 | –
SMILES | USP8 inh | USP28 inh | USP30 block | USP17 inh | USP10 block
Cc1ccc(CC(=O)Nc2nnc(C3CC(=O)N(c4ccccc4C)C3)s2)cc1 (centres undefined) | – | – | – | – | –
CC(C)C1Nc2ccc(C(=O)NCc3ccccc3)cc2NC1=O (centres undefined) | – | – | – | 36.3 | –
c1cc(-c2noc(C3CCCO3)n2)ccc1-c1csc(C2CC2)n1 (centres undefined) | – | 40 | – | – | –
CC(C)n1c(=O)[nH]c2c(C(=O)N3CCCCC3)snc2c1=O | – | – | 38 | – | –
C=Cc1ccc(Cn2cc(S(=O)(=O)N3CCOCC3)ccc2=O)cc1 | – | – | – | 56.9 | –
CN1CCCC(OC(=O)c2cccc(Cl)c2)C1 (centres undefined) | – | – | – | – | –
O=C(NC(NC(=O)c1cccnc1)c1ccc(Cl)cc1)c1cccnc1 | – | – | – | – | –
CSc1cccc(C(=O)Nc2ccc(-c3nc4ccccc4[nH]3)cc2)c1 | – | – | 32 | 63 | –
Cn1cc(C2c3ccccc3C(=O)N2CC(=O)NCCc2ccccc2)c2ccccc21 (centres undefined) | – | – | – | – | –
COc1cccc(S(=O)(=O)N2CC[C@H]3COC(=O)N(C)[C@@H]3C2)c1 | – | – | – | – | –
CN1C(=O)C(C)(C)COc2ccc(NS(=O)(=O)c3cc(F)ccc3F)cc21 | 44 | – | – | – | –
CC(C)OC(=O)c1cc2c(ccn2-c2ccc(F)cc2)n1CC(=O)NC1CCCCC1 | – | – | – | – | –
COc1ccc2c(c1)C(=O)C/C(=C\c1ccc(Cl)cc1)C2 | – | – | – | – | –
O=C(CN1CCC(c2ccncc2)CC1)NCc1ccco1 | – | – | – | – | –
Cc1cccc(NC(=O)Cc2nnc3c(-c4nc(C5CC5)no4)cccn23)c1 | 83 | – | – | – | –
Cc1sc(NC(=O)c2ccc(S(=O)(=O)N(C)Cc3ccccc3)cc2)c(C(N)=O)c1C | 31.3 | – | – | – | –
COCCCN1CCS(=O)(=O)c2c(Cl)c(F)nc(Oc3ccccc3F)c21 | 95 | – | – | 88 | –
Cc1cc(Cl)ccc1NC(=O)COC(=O)c1n[nH]c2ccccc12 | 31 | – | – | – | –
Cc1ccc(CNC(=O)c2ccc(N3CCC(C)CC3)c([N+](=O)[O-])c2)cc1 | – | – | – | – | –
COc1ccc(CC(NC(C)=O)C(=O)NC2CCN(c3nc(OC)nc(OC)n3)CC2)cc1 (centres undefined) | – | – | 32 | – | –
Cc1ccc(OCC(=O)Nc2onc3c2CCCC3)cc1C | – | 30.2 | – | – | –
O=C1CCN(c2nc(-c3ccccc3)nc3ccccc23)CC1 | – | – | – | – | –
COc1cccc(-c2cc(C(=O)Nc3cc(C)n(Cc4ccc(Cl)cc4)n3)no2)c1 | 38.1 | – | 75.3 | – | –
O=C(CCc1nc2cccnc2n1-c1ccccc1)Nc1ccc(Cl)cc1 | – | – | – | – | –
OC(CN1CCN(c2ncccn2)CC1)c1ccc(Cl)cc1 (centres undefined) | – | – | – | – | –
CCCCN1Cc2sc(NC(=O)Nc3ccccc3F)nc2C1=O | – | – | – | 33 | –
O=C(CCn1c(=O)c2ccccc2n(Cc2cc(=O)n3ccccc3n2)c1=O)NCCc1ccc(Cl)cc1 | – | – | 61 | 48 | –
O=C(NCc1csc(-c2ccccc2)n1)c1ccccc1F | – | – | – | – | –
